Bioassay records (PubChem BioAssay)
Only some compounds are listed: those with a hit (about 9.3% of all), similar ones and a draw of the others.
A340 absorber: compound absorbs light at 340 nm. compound absorbance at 340 nm, fold over control. fold change at 10 µM. 65,000 tested, under 10 active. AID 708;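 active means at 10 µM dose, initial 340 nm absorbance at least 2 fold that of control wells; inactive means change under 2 fold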;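 further: initial absorbance extrapolated from kinetic A340 decline of NADH oxidation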
NADH enzymes: inhibitors of enzymes used to reach an NAD/NADH endpoint | coupled PK/LDH NADH assays, four targets | IC50, µM (series often up to 10 µM), for the others: at the top dose inhibition | 65,000 tested, 0.02% active | AID 774;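 active means single-dose screening hits from any of four coupled enzyme assays that gave an IC50 when retested across doses; inconclusive means no clear call, values can overlap the other calls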;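 further: the DPM-DC format reads NADH fluorescence rather than 340 nm absorbance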
mHtt clearance: compounds clearing mutant huntingtin protein; HeLa Exon1htt(103Q)mCFP, aggregate imaging; zero = plate's median compound well; inhibition, % at 1.5 µM; 47,000 tested, 0.42% active; AID 853;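 active means inhibition of aggregate fluorescence above about 70%, also judged a hit by eye on the cell image, limit read from the data, passing the limit was not always enough; inconclusive means no rule stated for this call; inactive means not judged a hit on image review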;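 further: cells exposed to compound for three days before fixation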
Autofluor 339: intrinsic fluorescence of library compounds, ex339/em460 – biochemical, MLSMR library, data from DPM-DC assay, artefact control, profiling panel; compound autofluorescence, ex339/em460 nm, NADH buffer; stronger effect = higher value; 1 = no-compound wells, NADH background; AID 709; fluorescence fold increase at 10 µM; 65,000 tested, 5.5% active;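 active means at 10 µM, mean starting fluorescence two-fold or more over control wells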;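 further: signal is the first read of a kinetic run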
M1 ag: M1 muscarinic receptor agonism | CHO-M1 cells, Fluo-4 calcium fluorescence, agonist mode; stronger effect = higher value | B-score at 10 µM | 64,000 tested, 3% active | AID 626;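 active means fluorescence rise, raw or as B-score row- and column-corrected plate score, outside the 99.7% band of its plate's samples, either direction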
M1 antag: blocks the rat M1 muscarinic receptor response to acetylcholine | 64,000 tested, 3.4% active | B-score at 10 µM | AID 628 | CHO-M1 cells, Fluo-4 calcium, ACh EC80 antagonist mode; stronger effect = lower value | P08482;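 active means calcium fluorescence response, raw or row-and-column corrected B-score, differing from the plate sample mean either way at a set confidence level, mostly lower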
Target sequence (P08482 whole entry, looked up): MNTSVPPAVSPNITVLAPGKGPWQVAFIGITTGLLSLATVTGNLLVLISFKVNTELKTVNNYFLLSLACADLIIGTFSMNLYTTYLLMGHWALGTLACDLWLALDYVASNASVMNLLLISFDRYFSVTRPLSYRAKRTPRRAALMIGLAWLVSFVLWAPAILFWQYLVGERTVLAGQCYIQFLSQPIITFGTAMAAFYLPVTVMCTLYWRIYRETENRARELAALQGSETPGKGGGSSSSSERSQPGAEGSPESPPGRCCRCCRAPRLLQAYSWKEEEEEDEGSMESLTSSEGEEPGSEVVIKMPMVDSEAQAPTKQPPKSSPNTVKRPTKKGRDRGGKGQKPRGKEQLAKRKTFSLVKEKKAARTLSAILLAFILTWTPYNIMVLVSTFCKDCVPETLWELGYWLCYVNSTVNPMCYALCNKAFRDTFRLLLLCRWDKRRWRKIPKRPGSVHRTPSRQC
M1 ag confirm: rat M1 muscarinic agonism, confirmation; CHO-M1 cells, Fluo-4 calcium fluorescence, agonist mode; actives lie on both sides; 1,700 tested, 19% active; fluorescence change (max-min) at 10 µM; AID 1488; shares compounds with M1 ag;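 active means fluorescence change differs from the solvent-only DMSO control mean at a set confidence level in both duplicate runs; inconclusive means differs from solvent-only control mean in just one of two runs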;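 further: an EC20 dose of acetylcholine follows compound addition during the same imaging run; raw fluorescence intensity difference in instrument units with no normalization to controls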
M4 agonist ctr: counter-screen for M1 agonists: activity at rat M4 receptor; fluorescence change (max-min) at 10 µM; 1,700 tested, 9% active; shares compounds with M1 ag; CHO M4/Gqi5 cells, Fluo-4 calcium fluorescence, agonist mode; actives lie on both sides;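 active means fluorescence change differing from the plate's solvent-only control wells at 99.7% confidence in both duplicates, whether higher or lower; inconclusive means differs from solvent controls in only one of two duplicates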
An asterisk follows results filed as active; ? = inconclusive; · = no result shown.

SMILES	A340 absorber	NADH enzymes	mHtt clearance	Autofluor 339	M1 ag	M1 antag	M1 ag confirm	M4 agonist ctr
CCOC(=O)C1=C(C)N=c2s/c(=C\c3cccn3C)c(=O)n2C1c1cccc(OC)c1OC (configuration not stated)	1.01	3.0%	·	1	54.7*	-0.672	3.37	76.4
Cc1cc(C)cc(NC(=O)CSc2nnc(-c3ccccc3Br)o2)c1	1.02	10.0%	-21.1	1.09	-0.559	0.463	·	·
CC1=CC(c2ccccc2)n2nc(N3C(=O)c4ccccc4C3=O)nc2N1 (configuration not stated)	1.04	5.0%	·	1.15	0.269	-0.0147	·	·
CCCc1n[nH]c2c1C(=O)C(C(=O)OC)C(C)(C)C2 (configuration not stated)	1.01	5.0%	·	1.03	0.488	-0.125	·	·
Cn1nc(CC(=O)Nc2ccc3c(c2)OCCO3)c2ccccc2c1=O	1.02	1.0%	·	1.06	4.53*	-1.58	-0.847	-2.66
O=c1nc2scc(-c3ccccc3)n2c2ccccc12	1.1	2.0%	·	1.14	1.03	-0.728	·	·
COc1ccc(Cn2c(=O)oc3ccc(C)cc32)cc1OC	1.01	4.0%	-6.7	1.1	13*	0.106	4.2	-28.5
COc1ccccc1N1CCN(C(=O)Cn2nc(C(F)(F)F)c3c2CCC3)CC1	1.04	6.0%	-34.0	1.08	0.074	-0.421	·	·
Cc1ccc(C2/C(=C(\O)c3c(C)nc4ccccn34)C(=O)C(=O)N2CCCN(C)C)o1 (configuration not stated)	1.07	2.0%	·	1.09	-0.353	-0.199	·	·
COC(=O)c1[nH]c2cc(OC)ccc2c1NC(=O)CN1CCC(C(N)=O)CC1	1.07	6.0%	·	1.28	-0.837	-0.356	·	·
CCOC(=O)N1CCC(N2Cc3cccc(C(=O)Nc4ccc(OC)c(OC)c4)c3C2=O)CC1	1.07	3.0%	2.9	1.02	9.02*	-3.96*	-28.8	-36.5
Cc1nnc(NC(=O)C2CCCN(S(=O)(=O)c3ccccc3C(F)(F)F)C2)s1 (configuration not stated)	1.01	4.0%	-77.8	1.11	15.8*	0.171	-30.4	-44.4
Nc1ccc(C(=O)OCc2nc3ccccc3[nH]2)cc1	1.01	6.0%	-3.2	1	-0.729	0.0686	·	·
CC(=O)N1CCc2cc(S(=O)(=O)CCC(=O)Nc3c(C)n(C)n(-c4ccccc4)c3=O)ccc21	0.98	9.0%	5.4	1.07	8.56*	-0.511	?	-32.4
CCOC(=O)N1CCC(n2c(SCC(=O)N3CCC(C)CC3)nc3ccccc3c2=O)CC1	·	·	13.4	·	·	·	·	·
CC(C)N1CCc2c(sc(N)c2C#N)C1	1.08	7.0%	·	1.51	13.4	0.0839	·	·
O=C(c1c(F)c(F)c(F)c(F)c1F)N1CCN(c2cccc(C(F)(F)F)c2)CC1	1.03	5.0%	-34.8	1.1	0.00625	-1.39	·	·
CCn1c(SCC(=O)Nc2cccc(NC(=O)c3ccco3)c2)nnc1-c1cccs1	0.98	8.0%	·	1.06	4.16*	-0.743	-10.5	-33.9
COc1ccc(CCNc2nc(C)nc3c2oc2ccccc23)cc1OC	·	·	·	·	17.6*	-2.31*	-0.113	?
N#Cc1ccc(NC(=O)Nc2ccc(Cl)cc2)cc1	1.04	5.0%	·	1.06	3.12*	-0.34	29.3	13.4
O=C(NCc1ccco1)C(Cc1ccccc1)N1C(=O)C2C3C=CC(C3)C2C1=O (configuration not stated)	0.98	8.0%	2.3	1.08	4.53*	-0.891	?	-44.6
O=C(CN1CCOCC1)Nc1scc(-c2ccccc2)c1C(=O)N1CCOCC1	1.01	3.0%	3.0	1.08	3.35*	-0.503	?	-34.2
CCCCNC(=O)c1cc2c(-c3ccc(Cl)cc3)nn(C)c2s1	1.06	1.0%	-21.4	1.46	-0.394	-0.447	·	·
O=C(NCc1ccco1)c1cccn2c(=O)c3sccc3nc12	1.08	2.0%	-51.3	2.54*	2.9*	-3.22*	-17.9	-59.5
CCC(Sc1nc(C)cc(=O)[nH]1)C(=O)Nc1nc2c(s1)CCCC2 (configuration not stated)	0.99	3.0%	·	1.06	-0.174	0.0593	·	·
SMILES	A340 absorber	NADH enzymes	mHtt clearance	Autofluor 339	M1 ag	M1 antag	M1 ag confirm	M4 agonist ctr
CCOc1cccc(C(=O)Nc2cccc(-c3nc4ncccc4o3)c2C)c1	0.98	2.0%	·	1.04	4.19*	0.107	?	-79.7*
COc1ccc(S(=O)(=O)N2CCC[C@H]2C(=O)NC2=NCCS2)cc1	·	·	0.2	·	·	·	·	·
COc1ccc(NC(=O)CSc2nc(-c3ccncc3)nn2CC(=O)N2CCCC2)cc1	0.99	4.0%	·	1.15	-1.78	-1.14	·	·
Cc1ccc(NC(=O)CN(c2cc(C)cc(C)c2)S(=O)(=O)c2c(C)noc2C)nc1	1.06	7.0%	15.5	1.06	-0.842	-0.0454	·	·
O=S(=O)(NCCCCCNS(=O)(=O)c1ccccc1)c1ccccc1	0.99	4.0%	·	1.05	-1.67*	-1.35	15.7	-6.84
CCOC(=O)N1CCN(S(=O)(=O)c2ccc(C)cc2)C1c1ccccc1 (configuration not stated)	1.03	4.0%	-108.5	1.07	3.18*	-0.458	-6.52	-14.4
CC(C)C(c1nnnn1Cc1ccccc1)N(Cc1ccco1)Cc1cccs1 (configuration not stated)	1.02	2.0%	·	1.09	12.8*	-1.2	-10.9	-13.8
Cc1cc(=O)n(C)c(=O)n1CC(=O)N1CCCCCC1	1.03	3.0%	·	1.1	-1.11	0.533	·	·
Cc1cc(Nc2ccc(Br)c(C)c2)n2nc(C)nc2n1	1.02	10.0%	·	1.07	4.67*	-0.00118	?	-38.6
CCOc1ccc(NC(=O)C(C)Oc2ccccc2C(=O)Nc2ccc(C)c(Cl)c2)cc1 (configuration not stated)	·	·	28.0	·	·	·	·	·
CC(=O)OC1=C(C#N)Cn2ccc3cccc1c32	1.07	7.0%	-60.3	3.86*	8.98*	0.579	39.3	21.3
Cc1nn(Cc2ccc(C(=O)NC(C)(C)C)o2)c(C)c1Br	0.99	5.0%	·	1.09	3.92*	-1.89	16.8	-15.3
COc1cccc(C(=O)Nc2ccc(-c3nnc(-c4ccco4)o3)cc2)c1	1.09	10.0%	32.7	1.36	5.63*	-0.0409	-17.8	?
c1ccc(-c2nc(NCc3cccnc3)c3oc4ccccc4c3n2)cc1	1.02	5.0%	-59.0	1.13	0.298	1.29	·	·
O=C(CSc1nnc(COc2ccccc2Cl)o1)NC(=O)NC1CCCC1	1.02	2.0%	-23.4	1.07	0.79	-0.723	·	·
COc1ccc(C2C(C#N)=C(N)SC(N)=C2C#N)cc1OC	1.07	2.0%	32.8	1.1	38.1*	-0.216	-11.4	-50.7
Cc1nnc2sc(-c3cccc(NC(=O)c4ccc(-c5cccc(Cl)c5)o4)c3)nn12	1.09	13.0%	26.9	1.37	-0.0385	0.405	·	·
CCSc1cnc(-c2ccccc2)n1CC	1.03	6.0%	·	1.04	0.982	0.16	·	·
